Screens: PubChem, National Center for Advancing Translational Sciences (NCATS)
Sampled rows, rich in hits. Any-hit rate of the full collection: about 9.4%.
NPC1 promoter act: NPC1 promoter activation; Huh7 NPC1 promoter luciferase reporter, 24 h; Potency, µM (titrated, usually from 9.22 µM), without a hit: at the top dose activation, usual class: activators; actives 2.4% (n = 320,000); AID 485313; further: % of control where 0% means no effect; nearly all actives have a fitted effect of over 60% in size
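Luminescence from an NPC1 promoter-driven luciferase reporter in stably transfected Huh7 cells was measured after 24 h compound treatment at 37 °C, followed by 10 min ambient incubation with luciferase detection reagent.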
ELG1 DNA repair: blocks ELG1-dependent DNA repair in HEK293T cells; AID 504467; HEK293T ELG1-luciferase reporter, luminescence, 16 h; DNA damage induced by 5-fluorouridine; Potency, µM (doses to about 46.1 µM), for the others: at the highest dose activity change, negative = inhibition, actives largely listed as inhibitors; actives 2.3% (n = 330,000); further: on the % scale 0 is the no-effect control and ±100 the full control effect; nearly all actives have a fitted effect of over 55% in size
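Step one: seed 2,000 cells per well. Step two: pin-transfer compound or DMSO alongside 5-fluorouridine. Step three: incubate 16 hr, 37 °C, 5% CO2. Step four: add ONE-Glo, wait 30 min, read luminescence.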
FLuc modulator: counter-screen for miR-21 project: firefly luciferase inhibitors or activators | P08659 | purified FLuc, Km substrates, luminescence inhibition | actives 6.9% (n = 360,000) | AID 588342 | Potency, µM (titrated, usually from 57.5 µM), inactives show at the highest dose activity change, negative = inhibition, most hits filed as inhibitors;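 further: plate controls were vehicle for no effect and reference inhibitor for full effect; nearly all actives have a fitted effect of over 55% in size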
Target sequence (P08659 whole entry, looked up): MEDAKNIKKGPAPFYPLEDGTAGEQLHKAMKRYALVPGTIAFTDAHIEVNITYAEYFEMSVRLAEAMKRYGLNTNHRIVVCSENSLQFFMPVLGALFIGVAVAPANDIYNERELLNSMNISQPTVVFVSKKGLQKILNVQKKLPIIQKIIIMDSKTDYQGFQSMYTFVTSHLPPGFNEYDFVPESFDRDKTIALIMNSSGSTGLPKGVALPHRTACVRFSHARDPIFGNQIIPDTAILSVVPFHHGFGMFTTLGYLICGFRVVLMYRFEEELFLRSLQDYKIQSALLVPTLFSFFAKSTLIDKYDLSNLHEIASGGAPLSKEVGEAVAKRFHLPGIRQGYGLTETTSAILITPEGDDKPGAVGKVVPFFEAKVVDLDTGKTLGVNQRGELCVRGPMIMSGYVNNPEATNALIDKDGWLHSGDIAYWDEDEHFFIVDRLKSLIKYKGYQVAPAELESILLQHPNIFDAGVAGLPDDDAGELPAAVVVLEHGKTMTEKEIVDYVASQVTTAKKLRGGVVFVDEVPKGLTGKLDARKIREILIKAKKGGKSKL
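Purified P. pyralis luciferase (10nM final) with 10uM D-luciferin and 10uM ATP (Km levels) in 50mM Tris acetate pH 7.5, 10mM Mg acetate, 0.01% Tween-20, 0.05% BSA; qHTS 6-point titration, ~60 µM downward; luminescence read.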
SMN2 splice up: enhancers of SMN2 splice variant expression | HEK293 SMN2-luciferase splicing reporter, luminescence, 30-36 h | Potency, µM (top dose mostly 46.1 µM), without a hit: top-dose activity change, positive = activation, most hits filed as activators | actives 2.8% (n = 210,000) | AID 1458; further: % of control where 0% means no effect; nearly all actives have a fitted effect of over 55% in size
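HEK293 cells carry an SMN2 minigene-luciferase reporter in which exon 7 inclusion puts luciferase in frame. Cells were seeded at 2000 cells/well, attached for 10-12 hours, then exposed to compounds for 30-36 hours at 37C before ONE-Glo luminescence.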
Rab9 prom act: activates the Rab9 promoter | Huh7 Rab9 promoter-luciferase reporter, luminescence, 24 h | Potency, µM (top dose mostly 9.22 µM), without a hit: at the highest dose activation, negative = inhibition, actives largely listed as activators | actives 2.8% (n = 320,000) | AID 485297; further: % of control where 0% means no effect; nearly all actives have a fitted effect of over 60% in size
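Promoter activation is measured as luciferase luminescence in Huh7 cells stably transfected with a Rab9 promoter–luciferase construct, following 24 h compound exposure at 37 °C and 10 min reagent incubation at ambient temperature.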
ELG1 genotox: genotoxicity induction in ELG1-luciferase HEK293T cells | Potency, µM (titrated, usually from 46 µM), inactives show top-dose activity change, positive = activation, actives largely listed as activators | AID 504466 | HEK293T ELG1-luciferase reporter, luminescence, 16 h | actives 1.3% (n = 330,000); further: % of control where 0% means no effect; nearly all actives have a fitted effect of over 60% in size
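Genotoxic stress is detected as increased luminescence from luciferase-tagged ELG1 in HEK293T cells, measured with ONE-Glo after a 16 hr treatment at 37 °C.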
* = called active by the depositor; [ ] = remark or other dose. The call rests on the fitted dose curve; in most records, active means well fitted curve in the direction sought with a large enough effect; inconclusive means small, poorly fitted or top-dose-only effect, or another doubt; inactive means no such curve, though single readings can be large; an effect the other way counts as inactive or inconclusive. Potency means the concentration at half of the fitted maximal effect.

What do the screens show for `CCN(CC)S(=O)(=O)c1cc(C(=O)Nc2cc(C)[nH]n2)ccc1Cl`?
NPC1 promoter act: 2.2µM*; ELG1 DNA repair: inconclusive; FLuc modulator: 8.5µM*; Rab9 prom act: 2.5µM*; ELG1 genotox: inconclusive

Results for CCN(CC)CCN(C(=O)c1ccco1)c1nc2c(C)c(C)ccc2s1 ?
FLuc modulator: -10%

What do the screens show for `O=C(/C=C/c1ccccc1)c1ccc2c(c1)OCO2`?
NPC1 promoter act: inconclusive; ELG1 DNA repair: inconclusive; FLuc modulator: 2.1µM*; Rab9 prom act: inconclusive; ELG1 genotox: inconclusive

Results for Cc1cc(C)c2c(N)c(C(=O)Nc3ccc(F)cc3)sc2n1 ?
NPC1 promoter act: 0.71µM*; ELG1 DNA repair: inconclusive; FLuc modulator: 1.5µM*; Rab9 prom act: 0.5µM*; ELG1 genotox: inconclusive

Results for O=C(N/N=C/c1ccccn1)c1cccc(S(=O)(=O)Nc2ccccc2Cl)c1 ?
NPC1 promoter act: 0%; ELG1 DNA repair: -13%; FLuc modulator: inconclusive; SMN2 splice up: -5%; Rab9 prom act: -5%; ELG1 genotox: -3%

How did O=C1c2ccccc2S(=O)(=O)N1Cc1ccccc1[N+](=O)[O-] do in these assays?
NPC1 promoter act: 8%; ELG1 DNA repair: 0%; FLuc modulator: 0%; Rab9 prom act: 0%; ELG1 genotox: -1%

Results for Cc1cc(NC(=O)COc2ccccc2C)no1 ?
NPC1 promoter act: 3.2µM*; ELG1 DNA repair: inconclusive; FLuc modulator: 17µM*; Rab9 prom act: 3.2µM*; ELG1 genotox: inconclusive

What do the screens show for `Cc1oc(C(C)(C)C)cc1C(N)=O`?
NPC1 promoter act: 3%; ELG1 DNA repair: 0%; FLuc modulator: -2%; Rab9 prom act: 1%; ELG1 genotox: -1%

What do the screens show for `Cc1cccc(NC(=O)c2ccc(Cn3nc(N4CCN(c5ccccc5)CC4)ccc3=O)o2)c1C`?
FLuc modulator: -9%

Results for Cc1ccc(C)c(NC(=O)CN2C(=O)C3(SCC(=O)N3c3ccc(C)c(C)c3)c3ccccc32)c1 (stereo not drawn) ?
FLuc modulator: -2%

How did Cc1ccc(C(O)c2nc3ccccc3n2C)cc1 (stereo not drawn) do in these assays?
NPC1 promoter act: 0%; ELG1 DNA repair: 0%; FLuc modulator: 4%; Rab9 prom act: -1%; ELG1 genotox: -3%

What do the screens show for `CC(C)C[C@@H](/C=C/S(C)(=O)=O)NC(=O)[C@H](CC(C)C)NC(=O)[C@H](CC(C)C)NC(=O)OCc1ccccc1`?
SMN2 splice up: -111%

How did Cc1ccc(OCc2nc(-c3ccc(C(=O)NCCc4ccc(S(N)(=O)=O)cc4)cc3)oc2C)cc1 do in these assays?
FLuc modulator: 4%; SMN2 splice up: -12%

What do the screens show for `N#CCC(=O)N/N=C\c1cccc(OC/C=C/c2ccccc2)c1`?
NPC1 promoter act: 0.56µM*; ELG1 DNA repair: inconclusive; FLuc modulator: 13µM*; Rab9 prom act: inconclusive; ELG1 genotox: inconclusive

How did Cn1c(=O)n(C)c2cc(NC(=O)Cc3ccccc3[N+](=O)[O-])ccc21 do in these assays?
NPC1 promoter act: -4%; ELG1 DNA repair: inconclusive; FLuc modulator: -2%; Rab9 prom act: -1%; ELG1 genotox: inconclusive

How did COc1ccc(C(=O)Nc2ccc(Cl)c(S(=O)(=O)Nc3ccccc3OC)c2)cc1 do in these assays?
NPC1 promoter act: -13%; ELG1 DNA repair: inconclusive; FLuc modulator: inconclusive; SMN2 splice up: -58%; Rab9 prom act: -27%; ELG1 genotox: 0%

How did Cc1nn(Cc2ccc(F)cc2)c2sc(C(=O)Nc3ccccc3N3CCOCC3)cc12 do in these assays?
NPC1 promoter act: 0%; ELG1 DNA repair: inconclusive; FLuc modulator: -1%; SMN2 splice up: -12%; Rab9 prom act: 3%; ELG1 genotox: -11%

What do the screens show for `COc1ccc(N/N=C(\C#N)C(=N)N2CCCCC2)cc1`?
NPC1 promoter act: 2µM*; ELG1 DNA repair: inconclusive; FLuc modulator: 4.8µM*; Rab9 prom act: 2.5µM*; ELG1 genotox: inconclusive

What do the screens show for `CN(C)S(=O)(=O)c1cccc(NC(=O)c2ccccc2OCc2ccc(F)cc2)c1`?
NPC1 promoter act: -6%; ELG1 DNA repair: 21µM*; FLuc modulator: 1%; Rab9 prom act: 1%; ELG1 genotox: -12%

Results for COCCN(Cc1cc2cc(C)c(C)cc2nc1Cl)C(=O)Nc1ccccc1 ?
NPC1 promoter act: 3%; ELG1 DNA repair: inconclusive; FLuc modulator: -10%; SMN2 splice up: -25%; Rab9 prom act: -6%; ELG1 genotox: 1%

What do the screens show for `CC(=O)OCC(=O)c1c[nH]c2ccccc12`?
NPC1 promoter act: 4%; ELG1 DNA repair: -8%; FLuc modulator: -16%; SMN2 splice up: -1%; Rab9 prom act: 0%; ELG1 genotox: 1%

Results for CSc1cccc(NC(=O)c2ccc(CN3CCc4ccccc4C3)cc2)c1 ?
NPC1 promoter act: -24%; ELG1 DNA repair: -21%; FLuc modulator: inconclusive; Rab9 prom act: -25%; ELG1 genotox: 7%

What do the screens show for `CCOCCn1c(CN(Cc2ccccc2)Cc2ccccc2)nc2c1c(=O)n(C)c(=O)n2C`?
NPC1 promoter act: 0%; ELG1 DNA repair: 18µM*; FLuc modulator: 6%; SMN2 splice up: -14%; Rab9 prom act: 2%; ELG1 genotox: -8%

Results for Cc1ccc(NC(=O)c2noc3c2CCCCC3)cc1 ?
NPC1 promoter act: 0.56µM*; ELG1 DNA repair: inconclusive; FLuc modulator: 9.5µM*; SMN2 splice up: 11µM*; Rab9 prom act: 0.5µM*; ELG1 genotox: inconclusive

How did CC(=O)Nc1cccc(-c2nn[nH]n2)c1 do in these assays?
NPC1 promoter act: -3%; ELG1 DNA repair: -1%; FLuc modulator: -1%; Rab9 prom act: -9%; ELG1 genotox: 0%

Results for O=C(Nc1cc(Br)ccc1O)c1cc(-c2cccs2)on1 ?
NPC1 promoter act: 23%; ELG1 DNA repair: inconclusive; FLuc modulator: inconclusive; Rab9 prom act: inconclusive; ELG1 genotox: 29%

Results for CC(C)OCCCNC(=O)c1c(N)n(/N=C/c2ccccn2)c2nc3ccccc3nc12 ?
NPC1 promoter act: 1%; ELG1 DNA repair: 7.3µM*; FLuc modulator: 0%; SMN2 splice up: -15%; Rab9 prom act: -3%; ELG1 genotox: -14%

What do the screens show for `Nc1ccc(Cc2nc3c(ccc4ccccc43)[nH]2)cc1`?
NPC1 promoter act: 4µM*; ELG1 DNA repair: 0%; FLuc modulator: 13µM*; SMN2 splice up: 11%; Rab9 prom act: 4µM*; ELG1 genotox: inconclusive

How did CCc1ccc(NC(=O)c2cc(-c3cccs3)on2)cc1 do in these assays?
NPC1 promoter act: -2%; ELG1 DNA repair: inconclusive; FLuc modulator: inconclusive; SMN2 splice up: -8%; Rab9 prom act: 0%; ELG1 genotox: 10%

How did CC(=O)Cc1nsc(NC(=O)c2ccc(-c3ccc(Cl)cc3Cl)o2)n1 do in these assays?
NPC1 promoter act: 3%; ELG1 DNA repair: 10%; FLuc modulator: 6.7µM*; SMN2 splice up: -2%; Rab9 prom act: 3%; ELG1 genotox: -3%

What do the screens show for `CC1=CSC2=NC(=O)/C(=C\c3cccn3-c3ccccc3)C(=N)N12`?
NPC1 promoter act: 2%; ELG1 DNA repair: inconclusive; FLuc modulator: 2%; SMN2 splice up: -7%; Rab9 prom act: -1%; ELG1 genotox: -7%

Results for CN(C(=O)c1ccccn1)c1nnc(-c2cnccn2)s1 ?
NPC1 promoter act: inconclusive; ELG1 DNA repair: 3%; FLuc modulator: 11µM*; Rab9 prom act: inconclusive; ELG1 genotox: inconclusive
